# Screening results from PubChem BioAssay.
# In the library only some 21% were active in any assay of this set; here they are far more common.
# IL-1B inflam inh: blocks inflammasome-driven IL-1 beta release; 360,000 compounds, 4.7% hits; activity change, % at 57.5 µM; THP-1 LPS/ATP IL-1B secretion, AlphaLISA, 16 h; hits give low values; in the data active = activity change below about -50%; inconclusive = mostly about -30% to -49%; note: % is set by controls: 0 for no effect and ±100 for the full control effect
#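 THP-1 cells pretreated 1 hr with compounds (up to 57.5 uM final), then stimulated with LPS (250 ng/mL final) plus ATP (1.25 mM final); secreted IL-1B measured by AlphaLISA after 16 hr, decreased signal indicating inhibition.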
# D3 antag: D3 dopamine receptor (human) antagonism. D3R cells, DiscoveRx beta-arrestin luminescence, antagonist mode; hits give low values. 360,000 compounds, 2.5% hits. P35462. max response, negative = inhibition, %. AID 652054; in the data active = max response below about -50%; inconclusive = no clear call, values can overlap the other calls; note: % is set by controls: 0 for no effect and ±100 for the full control effect
# Target sequence (P35462 whole entry, looked up): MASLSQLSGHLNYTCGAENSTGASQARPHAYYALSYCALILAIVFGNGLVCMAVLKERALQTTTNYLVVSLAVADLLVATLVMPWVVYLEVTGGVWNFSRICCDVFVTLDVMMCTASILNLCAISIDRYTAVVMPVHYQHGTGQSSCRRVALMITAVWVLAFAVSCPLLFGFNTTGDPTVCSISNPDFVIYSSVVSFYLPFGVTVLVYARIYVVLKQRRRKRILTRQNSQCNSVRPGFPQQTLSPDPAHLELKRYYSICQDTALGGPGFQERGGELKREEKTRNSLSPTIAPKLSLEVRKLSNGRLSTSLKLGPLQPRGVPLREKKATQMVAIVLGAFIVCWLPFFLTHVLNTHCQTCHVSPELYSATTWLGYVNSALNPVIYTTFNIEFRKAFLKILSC
#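 Cells plated overnight at 1500 cells/well, then exposed to library compounds with dopamine controls for 90 minutes at 37 degrees C. DiscoveRx reagent added for 30–60 minutes at room temperature; luminescence read, quantitative HTS format.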
# DT40 TDP1 no CPT: qHTS for Inhibitors of human tyrosyl-DNA phosphodiesterase 1 (TDP1): qHTS in cells in absence of CPT; DT40 Tdp1-/- hTDP1 cells, no CPT, ATP luminescence, 48 h; Potency, µM (doses to about 46.2 µM), for inactives: top-dose activity change, negative = growth inhibition, usual class: inhibitors; 420,000 compounds, 15% hits; note: potency is the fitted concentration of half-maximal effect; % is set by controls: 0 for no effect and ±100 for the full control effect; nearly all actives have a fitted effect of over 55% in size
#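 Luminescent ATP content (CellTiter-Glo) served as the growth readout. Knockout chicken DT40 cells expressing human TDP1 were exposed to compounds without camptothecin for a minimum 48 hr at 37 °C.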
# D3 ag: agonists of human D3 dopamine receptor. P35462. D3R DiscoveRx beta-arrestin cells, luminescence, 90 min. max activation, %. 410,000 compounds, 0.58% hits; in the data active = max activation above about 30%; note: 0% is about no effect
#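 Agonist mode: compounds and dopamine controls were applied to plated cells for 90 min at 37 degrees C after an overnight attachment at 1500 cells/well. Luminescent read-out followed 30 - 60 minutes at room temperature with DiscoveRx detection reagent.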
# ClpP mod: qHTS Assay for Activators of ClpP. ATP-dependent Clp protease proteolytic subunit (Bacillus subtilis (strain 168)), P80244. purified B. subtilis ClpP, FRET peptide cleavage, 20 min. Potency, µM (top dose mostly 57.5 µM), for the others: at the highest dose activity change, negative = active. 340,000 compounds, 1.9% hits. AID 651965, 2013; active = well fitted falling curve with a large enough effect; inconclusive = small, poorly fitted or top-dose-only effect; inactive = no such curve, though single readings can be large or run the other way; note: potency is the fitted concentration of half-maximal effect; the source files actives as falling curves though it sought activators and does not explain the sign; nearly all actives have a fitted effect of over 65% in size
# Target sequence (P80244 whole entry, looked up): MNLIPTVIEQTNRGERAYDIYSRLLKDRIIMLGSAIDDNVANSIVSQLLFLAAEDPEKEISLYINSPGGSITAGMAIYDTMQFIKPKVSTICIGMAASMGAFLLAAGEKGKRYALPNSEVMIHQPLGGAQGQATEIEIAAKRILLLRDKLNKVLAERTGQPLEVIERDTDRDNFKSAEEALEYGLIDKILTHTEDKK
#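 ClpP 10 microg/mL final, pH 8 Tris/KCl buffer with BSA, glycerol, Tween-20; compound pinned in; FRET-FV substrate; RT 20 min; Ex320/Em430; ΔFRET vs ADEP 5.8 microM, DMSO, no enzyme.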
# TDP1 cell CPT: DT40-hTDP1 cell growth loss with CPT; chicken DT40 Tdp1-/-;hTDP1 cells + 20 nM CPT, ATP luminescence, 48 h; Potency, µM (series often up to 46.2 µM), inactives show top-dose activity change, negative = growth inhibition, actives largely listed as inhibitors; 420,000 compounds, 12% hits; note: potency is the fitted concentration of half-maximal effect; % is set by controls: 0 for no effect and ±100 for the full control effect; nearly all actives have a fitted effect of over 55% in size
#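 Chicken DT40 Tdp1-/- cells complemented with human TDP1, 400 cells/well, exposed to compounds plus 20 nM camptothecin for at least 48 h at 37 C; viability read as ATP content by CellTiter-Glo luminescence.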
# Starred values were filed as active, the others as inactive; u = inconclusive; x = no result given. Unless noted, calls come from the whole dose curve; as a rule, active = well fitted inhibition curve with a large enough effect; inconclusive = small, poorly fitted or top-dose-only effect; inactive = flat fitted curve, though single readings scatter.
SMILES,IL-1B inflam inh,D3 antag,DT40 TDP1 no CPT,D3 ag,ClpP mod,TDP1 cell CPT
Cc1ccc(C(=O)NC(=S)Nc2ccc(Oc3ccc(Cl)cc3)cc2)cc1,0,8,21µM*,-12,1%,u
CC(=O)Nc1ccc(S(=O)(=O)N2CCN(C(=O)c3ncoc3-c3ccccc3)CC2)cc1,14,10,12µM*,1,x,u
Nc1ccc(Oc2ccc(N)c([N+](=O)[O-])c2)cc1[N+](=O)[O-],-26,12,u,0,0%,0%
O=C(COC(=O)/C=C/c1ccc(S(=O)(=O)N2CCOCC2)cc1)NCc1ccc(Cl)cc1,4,-4,26µM*,-4,1%,u
CCOc1ccc(NS(=O)(=O)c2ccc(NC(=S)NC(C)=O)cc2)cc1,34,-27,23µM*,-9,x,23µM*
COC(=O)c1ccc(CO/N=C/c2ccc(OC)cc2OC)cc1,5,32,-7%,7,-1%,-22%
NC(=S)N/N=C1\CC(c2ccc3c(c2)OCCCO3)Oc2ccc(F)cc21 (configuration not stated),-71*,6,4.6µM*,-3,x,2.6µM*
Cc1nc2ccc(NC(=O)c3ccco3)cc2s1,-9,-12,-3%,-8,1%,3%
O=C(COc1ccc(F)cc1)Nc1ccc2nc(SCC(=O)N3CCCC3)sc2c1,x,x,23µM*,1,-3%,12µM*
Cn1nc(-c2ccccc2)cc1NC(=O)c1ccc(Cl)cc1,-15,2,-18%,6,-3%,-30%
COC(=O)Cn1c(=NC(=O)CSC(C)=O)sc2ccccc21,-13,-19,u,-5,-7%,u
O=C1Nc2ccc(C(=O)O)c(O)c2C1=O,20,u,-12%,-28,x,-14%
COc1cc(NC(=O)c2nn(C)c3c2COc2ccccc2-3)cc(OC)c1OC,x,x,3.3µM*,12,6%,4.6µM*
CCOC(=O)[C@@H]1[C@H]2COc3ccc(Br)cc3[C@H]2N2C(=O)N(c3ccc(F)cc3)C(=O)[C@@]12C,12,u,u,-6,0%,-27%
Cc1cc(C)n2nc(SC(C)C(=O)N(C)C3CCCCC3)nc2n1 (configuration not stated),25,11,-25%,1,0%,-14%
O=C(NC1CCCC1)C(c1ccco1)N1CCC(O)(c2ccc(Cl)cc2)CC1 (configuration not stated),-6,3,18µM*,-11,0%,23µM*
O=C(/C=C/c1ccccc1)Nc1ccc(N2CCCCC2)cc1,0,u,-9%,-25,1%,-20%
Clc1cccc(CSc2nnc(-c3ccccn3)n2Cc2ccco2)c1,-19,-12,16µM*,-7,1%,16µM*
CC1CCCCN1C(=O)CN1CCC(c2nc3ccc(Cl)cc3[nH]2)CC1 (configuration not stated),-12,-3,23µM*,0,-1%,u
CCCCCC/C=C/c1ccc(OC)c([C@H]2[C@H]3C=CC[C@@H](C)[C@@H]3C(=O)N2Cc2ccccc2)c1,11,-16,u,-16,-1%,-29%
Cc1ccc(CNc2ccc3c(c2)OCO3)cc1,-93*,-25,21µM*,-14,-2%,u
Cc1nn(-c2ccccc2)c(C)c1/C=N/NC(=O)CSc1nnc(SCc2ccc(Cl)cc2)s1,-5,35,15µM*,4,2%,u
COc1ccccc1CNC(=O)CSc1ncc(C(=O)Nc2ccccc2)c(=O)n1C,27,-69*,15µM*,-10,0%,16µM*
Cc1cccc(-c2nc3c4ccccc4nc(NCc4ccccc4Cl)n3n2)c1,x,x,-15%,-15,-2%,1%
O=[N+]([O-])c1cc(-c2ccc(/C=N/c3nc4ccccn4c3-c3ccco3)o2)ccc1Cl,u,-15,23µM*,2,u,u
SMILES,IL-1B inflam inh,D3 antag,DT40 TDP1 no CPT,D3 ag,ClpP mod,TDP1 cell CPT
Cc1ccc(C)c(Sc2ccc(NC(=O)CCl)cc2)c1,-88*,5,18µM*,-6,-1%,16µM*
Cc1ccc(S(=O)(=O)NC2(C(=O)O)CCCCC2)cc1,-11,11,0%,0,0%,-8%
O=C(Nc1ccccc1)N1CC2(CCN(C(=O)c3cnccn3)CC2)C1,x,x,1%,x,x,3%
C/C(N)=C(/C#N)C(=O)CSc1nc2scc(-c3ccc(F)cc3)c2c(=O)n1C,5,2,u,3,0%,-23%
Cc1ccc(CNc2ccc(Cl)cc2[N+](=O)[O-])cc1,-14,-9,-20%,-2,-3%,-22%
Cc1nc2scc(C)n2c(=O)c1S(=O)(=O)Nc1ccc(F)cc1,-5,-14,-19%,7,x,-7%
CC1CC(C)(C)CC2(C1)NC(=O)N(CC(=O)NCCc1c[nH]c3ccccc13)C2=O (configuration not stated),14,10,11%,7,0%,10%
Cc1cc2c(cc3c(SCc4cccc(F)c4)nnc(C)n32)o1,x,x,u,-2,-11%,u
COc1ccc(C(=O)N[C@H](C(=O)NCc2ccc(C)cc2)C(C)C)cc1,-19,0,-29%,2,x,-5%
CNC(=S)NN=C(C)c1ccc(OC)cc1O,-76*,0,0.012µM*,-3,2%,0.016µM*
CCOCCCNC(=O)C(c1ccccc1)N(Cc1cccs1)C(=O)c1ccccc1O (configuration not stated),0,39,u,4,x,-12%
CCc1cc(=O)oc2c(C)c(O[C@@H]3O[C@H](CO)[C@@H](O)[C@H](O)[C@H]3O)ccc12,10,-8,10µM*,2,28µM*,3%
COc1ccccc1-c1coc2c(CN3CCN(C)CC3)c(O)ccc2c1=O,-11,-2,-7%,-7,7.9µM*,-4%
COc1ccc(C2CC(=O)N(CC(=O)Nc3cccc(C)c3C)c3ccccc3S2)cc1OC (configuration not stated),x,x,x,3,3%,x
Cc1cccc(-c2cccc(NC(=O)C3CCCN(C(=O)c4cccnc4)C3)c2)c1 (configuration not stated),-6,3,15µM*,6,0%,18µM*
O=C1CC(c2ccccc2)Sc2ccccc2N1 (configuration not stated),0,30,10µM*,-1,1%,13µM*
CC1CCCN(CCOc2cccc(Oc3ccccc3)c2)C1 (configuration not stated),-30,-61*,u,-29,0%,26µM*
